Measured values as given in PubChem BioAssay (EPA / NIEHS).
Activity calls are given as the source filed them. The calls were made as follows: active = hit-call score of the fitted dose curve at least 0.9, where 1 is the maximum; inactive = score below 0.9.

Key:
[1] = read-out: Vascular endothelial growth factor receptor 2 (Homo sapiens) (UniProt P35968); experiment: BSK_4H_VEGFRII: BioMAP Diversity Plus: 4H Assay for Vascular endothelial growth factor receptor 2 (VEGFR2) Biomarker Activity (AID 2283031); details: primary human endothelial cells (HUVEC); actives raise or lower the signal
How it was run: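 Primary human umbilical vein endothelial cells (4H system), 24 h exposure; cell-surface VEGFR2 measured by ELISA. Bidirectional fitting versus DMSO; cytotoxicity checked in parallel by SRB total-protein staining.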

[2] = read-out: Human Leukocyte Antigen - DR isotype (HLADR), HLA-DRA (gene 3122); experiment: BSK_BE3C_HLADR: BioMAP Diversity Plus: BE3C Assay for Human Leukocyte Antigen - DR isotype (HLADR) Biomarker Activity (AID 2283032); details: primary human bronchial epithelial cells; actives raise or lower the signal
How it was run: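 BioMAP BE3C format: human bronchial epithelium, 24 h compound treatment, ELISA detection of HLA-DR, with bidirectional analysis relative to DMSO.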

[3] = read-out: Vascular cell adhesion molecule 1 (VCAM1), VCAM1 (gene 7412); experiment: BSK_4H_VCAM1: BioMAP Diversity Plus: 4H Assay for Vascular cell adhesion molecule 1 (VCAM1) Biomarker Activity (AID 2283033); details: primary human endothelial cells (HUVEC); actives raise or lower the signal;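 also: cell-surface VCAM-1 protein measured by ELISA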
How it was run: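 In this human endothelial (HUVEC) system, biomarker ELISA was run 24 h after compound addition, and total protein in parallel wells was assessed by SRB at 560 nm; DMSO served as negative control.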

[4] = read-out: Monokine induced gamma interferon (MIG), CXCL9 (gene 4283); experiment: BSK_BE3C_MIG: BioMAP Diversity Plus: BE3C Assay for Monokine induced gamma interferon (MIG) Biomarker Activity (AID 2283035); details: primary human bronchial epithelial cells; actives raise or lower the signal;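 also: MIG protein measured by ELISA in BE3C cultures after 24 h of dosing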
How it was run: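 Dose cells (human primary bronchial epithelial), incubate 24 h, quantify MIG by ELISA, then fit concentration–response in both directions relative to DMSO control.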

[5] = read-out: Transforming growth factor beta 1 (TGFb1), TGFB1 (gene 7040); experiment: BSK_BE3C_TGFb1: BioMAP Diversity Plus: BE3C Assay for Transforming growth factor beta 1 (TGFb1) Biomarker Activity (AID 2283036;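 as to outcome: TGF-b1 protein level measured by ELISA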); details: primary human bronchial epithelial cells; actives raise or lower the signal
How it was run: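 TGF-b1 measured via ELISA, 24 h after chemical dosing of human bronchial epithelial cells (BE3C). Overt cytotoxicity assessed in parallel by SRB (0.1%, TCA-fixed, 560 nm); analysis bidirectional relative to DMSO.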

[6] = read-out: Plasminogen activator inhibitor-1 (PAI1), SERPINE1 (gene 5054); experiment: BSK_BE3C_PAI1: BioMAP Diversity Plus: BE3C Assay for Plasminogen activator inhibitor-1 (PAI1) Biomarker Activity (AID 2283037); details: primary human bronchial epithelial cells; actives raise or lower the signal
How it was run: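 In this multiplexed primary-cell system, bronchial epithelial cells receive test chemical and are sampled at 24 h. PAI-1 is read by ELISA, with DMSO serving as negative control for bidirectional fitting.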

[7] = read-out: urokinase plasminogen activator (uPA), PLAU (gene 5328); experiment: BSK_BE3C_uPA: BioMAP Diversity Plus: BE3C Assay for urokinase plasminogen activator (uPA) Biomarker Activity (AID 2283038); details: primary human bronchial epithelial cells; actives raise or lower the signal;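 also: uPA protein level quantified by ELISA in cell cultures; uPA read one day after compound addition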
How it was run: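 Primary human bronchial epithelial cells, uPA measured by ELISA 24 h after dosing. Bidirectional change relative to DMSO; cytotoxicity checked in parallel cultures by sulforhodamine B total-protein staining.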

[8] = read-out: Interleukin-6 (IL6), IL6 (gene 3569); experiment: BSK_CASM3C_IL6: BioMAP Diversity Plus: CASM3C Assay for Interleukin-6 (IL6) Biomarker Activity for (AID 2283040); details: primary human coronary artery smooth muscle cells; actives raise or lower the signal
[9] = read-out: Tissue plasminogen activator (tPA), PLAT (gene 5327); experiment: BSK_BE3C_tPA: BioMAP Diversity Plus: BE3C Assay for Tissue plasminogen activator (tPA) Biomarker Activity (AID 2283041); details: primary human bronchial epithelial cells; actives raise or lower the signal;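 also: tPA level quantified by ELISA one day after compound addition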
How it was run: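 Using human lung primary bronchial epithelial cells, tPA was measured by ELISA 24 h after dosing; data fitted relative to DMSO.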

[10] = read-out: Interleukin-8 (IL8), CXCL8 (gene 3576); experiment: BSK_CASM3C_IL8: BioMAP Diversity Plus: CASM3C Assay for Interleukin-8 (IL8) Biomarker Activity (AID 2283042); details: primary human coronary artery smooth muscle cells; actives raise or lower the signal;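 also: IL-8 protein level quantified by ELISA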
[11] = read-out: Human Leukocyte Antigen - DR isotype (HLADR), HLA-DRA (gene 3122); experiment: BSK_CASM3C_HLADR: BioMAP Diversity Plus: CASM3C Assay for Human Leukocyte Antigen - DR isotype (HLADR) Biomarker Activity (AID 2283043); details: primary human coronary artery smooth muscle cells; actives raise or lower the signal;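 also: cell-surface HLA-DR protein level quantified by ELISA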
[12] = read-out: Macrophage colony-stimulating factor (MCSF), CSF1 (gene 1435); experiment: BSK_CASM3C_MCSF: BioMAP Diversity Plus: CASM3C Assay for Macrophage colony-stimulating factor (MCSF) Biomarker Activity (AID 2283044); details: primary human coronary artery smooth muscle cells; actives raise or lower the signal;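 also: M-CSF protein amount quantified by ELISA after 24 h exposure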
[13] = read-out: Low-density lipoprotein receptor (LDLR), LDLR (gene 3949); experiment: BSK_CASM3C_LDLR: BioMAP Diversity Plus: CASM3C Assay for Low-density lipoprotein receptor (LDLR) Biomarker Activity (AID 2283045); details: primary human coronary artery smooth muscle cells; actives raise or lower the signal;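 also: LDLR protein level on the cell surface quantified by ELISA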
[14] = read-out: Monocyte Chemoattractant Protein-1 (MCP1), CCL2 (gene 6347); experiment: BSK_CASM3C_MCP1: BioMAP Diversity Plus: CASM3C Assay for Monocyte Chemoattractant Protein-1 (MCP1) Biomarker Activity (AID 2283046); details: primary human coronary artery smooth muscle cells; actives raise or lower the signal;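 also: MCP-1 level quantified by ELISA 24 h after dosing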
[15] = BSK_CASM3C_Proliferation: Cell Proliferation Assessment in the BioMAP Diversity Plus: CASM3C Assay (AID 2283047); details: primary human coronary artery smooth muscle cells;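 also: sulforhodamine B total protein stain as relative cell number at 560 nm; sub-confluent cells exposed 48 h before staining; fitted both ways against DMSO so gain or loss of cell number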
[16] = read-out: Monokine induced gamma interferon (MIG), CXCL9 (gene 4283); experiment: BSK_CASM3C_MIG: BioMAP Diversity Plus: CASM3C Assay for Monokine induced gamma interferon (MIG) Biomarker Activity (AID 2283048); details: primary human coronary artery smooth muscle cells; actives raise or lower the signal;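 also: MIG protein level measured by ELISA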
[17] = read-out: serum amyloid A (SAA), SAA1 (gene 6288); experiment: BSK_CASM3C_SAA: BioMAP Diversity Plus: CASM3C Assay for serum amyloid A (SAA) Biomarker Activity (AID 2283049); details: primary human coronary artery smooth muscle cells; actives raise or lower the signal;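 also: SAA protein level quantified by ELISA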
[18] = BSK_CASM3C_SRB: Viability Assessment in the BioMAP Diversity Plus: CASM3C Assay (AID 2283050); details: primary human coronary artery smooth muscle cells;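 also: total protein by SRB staining as cytotoxicity measure in parallel cultures; cells exposed to compound for 24 h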

Structure (SMILES)	outcome [1]	AC50 [2]	outcome [3]	outcome [4]	AC50 [5]	outcome [6]	outcome [7]	outcome [8]	outcome [9]	outcome [10]	outcome [11]	outcome [12]	outcome [13]	outcome [14]	outcome [15]	outcome [16]	outcome [17]	outcome [18]	outcome [2]	outcome [5]
O=C(NC(=O)c1c(F)cccc1F)Nc1ccc(OC(F)(F)C(F)OC(F)(F)F)c(Cl)c1 (centres undefined)	inactive	7.82 µM (active)	inactive	inactive	0.235 µM (active)	inactive	inactive	inactive	inactive	inactive	inactive	inactive	inactive	inactive	inactive	inactive	inactive	inactive		
Cc1cc(C)nc(NC(=O)NS(=O)(=O)c2ccccc2C(=O)OC2COC2)n1	inactive		inactive	inactive		inactive	inactive	inactive	inactive	inactive	inactive	inactive	inactive	inactive	inactive	inactive	inactive	inactive	inactive	inactive
COC(=O)c1ccccc1S(=O)(=O)NC(=O)Nc1nc(C)nc(OC)n1	inactive		inactive	inactive		inactive	inactive	inactive	inactive	inactive	inactive	inactive	inactive	inactive	inactive	inactive	inactive	inactive	inactive	inactive
